According to PubChem BioAssay:
The source made the active and inactive calls.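 How the source made its calls: active means z-score of at least 1.8 in each of two replicates, scored against plate mean and spread of sample wells; inactive means the rest.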

Test: galactose survival enhancers in mitochondrial complex I cybrids – cell-based, galactose medium, ATP luminescence, primary screen (AID 1645843);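 further: positive z means more ATP and so rescue of galactose-driven cybrid death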
Settings: complex I mutant cybrid cells, 72 h, active compounds read high

Structure (SMILES) | z-score
CCC(CC)(CCC#N)CNC1CCOC(C)(C)C1 (stereo not given) | -0.485 (inactive)
C=C1C(C)(C)[C@H]2CC[C@]1(C(=O)N1CCC(n3cc(CC(C)C)nn3)CC1)C2 | -0.52 (inactive)
Cc1ccc2c(C(=O)N3CCCC3c3nc(C)no3)cc(-c3cnn(C)c3)nc2c1 (stereo not given) | -0.585 (inactive)
Cn1ncc(NC(=O)Cn2ccc(-c3ccccc3C(F)(F)F)n2)n1 | 1.12 (inactive)
Cc1ccc(CCC(=O)N(C)Cc2cnn(C(C)C)c2)cc1C | -0.565 (inactive)
Cc1cc(CN2CCOC(CN)C2)ccc1OC1(C(=O)O)CCSCC1 (stereo not given) | -0.415 (inactive)
O=C(Nc1cccc(-c2cncnc2)c1)c1ccc2c(c1)OCO2 | -0.62 (inactive)
Cc1ccc2c(C(=O)N3CCCCC3C)cc(-c3cnn(C(C)C)c3)nc2c1 (stereo not given) | -0.16 (inactive)
COc1cccc(CC(=O)NCc2ccc(Cl)s2)c1 | -0.145 (inactive)
CC1(C)CC(CC(=O)N2CCC(n3cc(C(C)(C)O)nn3)CC2)CC(C)(C)N1 | -0.57 (inactive)
COc1ccc2c(c1)CC(c1nc(Cc3cccs3)no1)CO2 (stereo not given) | -0.1 (inactive)
Cc1cc(NC(=O)Cn2ccc(-c3ccsc3)n2)n(-c2ccccn2)n1 | 1.83 (inactive)
CC(CCCC(C)(C)O)CCNCC1(CO)CCC1 (stereo not given) | -0.48 (inactive)
CC(C)(O)c1cn(C2CCN(C(=O)C3CC34CCCC4)CC2)nn1 (stereo not given) | -0.475 (inactive)
Cn1nccc1NC(=O)Cn1ccc(-c2cnn(-c3ccccc3F)c2)n1 | -0.815 (inactive)
Cc1cccc2c(C(=O)N(C)C(C)C)cc(-c3cnc(-c4cccnc4)nc3)nc12 | -0.13 (inactive)
CCn1cc(-c2cc(C(=O)N3CCCCCC3)c3ccc(C)c(C)c3n2)cn1 | 1.92 (active)
CCn1cnc(NC(=O)NC2CCN(Cc3ccncc3)CC2)n1 | 3.54 (active)
O=C(CC1CCCCCC1)N1CCC(Cn2cc(CO)nn2)CC1 | -0.5 (inactive)
Cc1occc1C(=O)Nc1ccccc1C(=O)N(C)Cc1ccccn1 | -0.21 (inactive)

Structure (SMILES) | z-score
Cc1ccc2c(C(=O)N3CCC(C)(C)C3)cc(-c3cnn(C(C)C)c3)nc2c1 | -0.01 (inactive)
CC(C)(C)c1cn(CC2CCCN(C(=O)c3cn4cccnc4n3)C2)nn1 (stereo not given) | 0.425 (inactive)
Cc1cc(NC(=O)CCC2CC2)n(C(C)C)n1 | -0.44 (inactive)
CC(C)CCC(=O)N(C)CCCC1CCCC1 | -0.145 (inactive)
CCCn1cc(-c2ccnc(NC(CC(C)(C)C)c3cccnc3)n2)c(C)n1 (stereo not given) | 1.13 (inactive)
Cc1cc(N2CCCN(C(=O)Nc3nncs3)CC2)ccn1 | -0.265 (inactive)
CNCc1cn(C2CCN(CCC(C)CC(C)(C)C)CC2)nn1 (stereo not given) | -0.49 (inactive)
CC(C)C1C(=O)N(C)CCN1C(=O)Nc1nc(-c2ccccc2)ns1 (stereo not given) | -0.345 (inactive)
OCCCCCNCC1(N2CCOCC2)CCCCCC1 | -0.47 (inactive)
CCn1ncc(NC(=O)Cn2ccc(C(=O)OC)n2)n1 | -0.44 (inactive)
O=C(Nc1n[nH]c(Cc2ccccc2)n1)N1CCN(C(=O)c2ccco2)CC1 | 2.72 (active)
OCCCCCNc1nccc(-c2cnn(-c3ccc(F)cc3)c2)n1 | -0.895 (inactive)
O=C(Nc1n[nH]c(-c2ccco2)n1)N1CCc2c([nH]c3ccccc23)C1 | -0.135 (inactive)
COc1ccc(C(=O)N2CCN(C(=O)c3cc(C)c(C)cc3C)CC2)cc1 | 0.125 (inactive)
CC(C)n1cc(C(=O)N2CCCC(c3ccccc3)C2)cn1 (stereo not given) | -0.54 (inactive)
Cc1nc(NC(=O)N2CCCC(c3nc4ccccc4[nH]3)C2)nn1C (stereo not given) | 0.195 (inactive)
OC[C@@H](Cc1ccccc1)NC1CCCCCC1 | -0.55 (inactive)
c1ccc(Cn2ccnc2CNc2ncnc3nc[nH]c23)cc1 | -0.435 (inactive)
CC(C)c1ncc(-c2cc(C(=O)N3CCC(C)(C)C3)c3ccccc3n2)cn1 | 2.19 (active)
CCCc1cn(CC2CCN(C(=O)[C@@H](N)[C@@H](C)CC)CC2)nn1 | -0.24 (inactive)
